“And” between values parts separate entries of the source, which are not always exact repeats. Identical values can stand only once. Results filed as inconclusive are left out. More than one record can exist for a structure, and the calls need not agree. The source made the active and inactive calls. Rule for the calls, unless noted: active = hit-call score of the fitted dose curve at least 0.9, where 1 is the maximum; inactive = score below 0.9.
What was measured:
[1] = CCTE_Shafer_MEA_dev_firing_rate_mean: CCTE's Neural Network Formation Assay for Mean Firing Rate, Shafer Lab (AID 2284031);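 for AC50: curve fitted for loss of firing so AC50 reflects decreased mean firing rate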
How it was run: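 Primary rat cortical neurons on 48-well MEA plates, exposed from plating day 0 with dosing renewed on DIV 5 and 9. Mean well firing rate over active electrodes, recorded days 5, 7, 9, 12, summarised as trapezoidal AUC.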

[2] = CCTE_Shafer_MEA_dev_per_burst_spike_percent: CCTE's Neural Network Formation Assay for Percent of Spikes in a Burst, Shafer Lab (AID 2284032);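 for AC50: fitted as a decrease in burst spike percentage below DMSO baseline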
How it was run: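 Rat primary cortical neurons on 16-electrode MEA wells, dosed from plating day 0 for 12 days with renewal on DIV 5 and 9; spikes-in-bursts percentage averaged over bursting electrodes, collapsed as AUC across days 5, 7, 9, 12; loss direction versus DMSO.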

[3] = CCTE_Shafer_MEA_dev_active_electrodes_number: CCTE's Neural Network Formation Assay for Number of Active Electrodes, Shafer Lab (AID 2284040; active = hit-call score of the fitted dose curve at least 0.9, where 1 is the maximum;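 for AC50: potency for loss of active electrodes versus DMSO so lower counts are hits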)
How it was run: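 Primary rat cortical neurons on 16-electrode MEA wells, exposed from day 0 through day 12 with compound renewed at DIV 5 and 9 feeds. Active electrodes (mean firing ≥5 spikes/min) counted at DIV 5, 7, 9, 12; trapezoidal AUC across days, loss-of-signal versus DMSO.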

[4] = CCTE_Shafer_MEA_dev_burst_rate: CCTE's Neural Network Formation Assay for Burst Rate, Shafer Lab (AID 2284042);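 for AC50: potency for loss of burst rate below DMSO control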
How it was run: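 Exposure ran continuously over 12 days of network development in rat cortical cultures, with compound refreshed during full media changes on DIV 5 and 9. Single-electrode bursts per recording time, well-mean over active electrodes, trapezoidal AUC across days 5–12, fitted downward relative to DMSO.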

[5] = CCTE_Shafer_MEA_dev_bursting_electrodes_number: CCTE's Neural Network Formation Assay for Number of Bursting Electrodes, Shafer Lab (AID 2284043; active = hit-call score of the fitted dose curve at least 0.9, where 1 is the maximum;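 for AC50: potency is for loss of bursting electrodes relative to DMSO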)
How it was run: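 Primary rat cortical neurons were cultured on PEI-coated 48-well MEA plates (16 electrodes/well) and exposed from plating through day 12, with compound renewed at feeds on DIV 5 and 9. Electrodes bursting ≥1 per 2 min were counted on DIV 5, 7, 9, 12; trapezoidal AUC taken.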

[6] = CCTE_Shafer_MEA_dev_per_burst_interspike_interval: CCTE's Neural Network Formation Assay for Burst Interspike Interval, Shafer Lab (AID 2284044);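 note: mean spike spacing inside bursts as AUC over recordings on days 5 7 9 12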;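 for AC50: potency for a decrease of within-burst interspike interval below DMSO level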
How it was run: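 Mean interspike interval within single-electrode bursts, averaged over bursting electrodes, from rat cortical cultures on MEA plates recorded on days 5, 7, 9 and 12. Continuous compound exposure from plating; trapezoidal AUC fitted downward relative to DMSO.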

[7] = CCTE_Shafer_MEA_dev_burst_duration_mean: CCTE's Neural Network Formation Assay for Mean Burst Duration, Shafer Lab (AID 2284045);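 for AC50: curve fitted for loss meaning shorter burst duration than DMSO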
How it was run: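 Primary rat cortical neurons on PEI-coated 16-electrode MEA wells, exposed from plating through day 12 with compound renewed at DIV 5 and 9; spontaneous activity recorded days 5, 7, 9, 12. Well-mean burst duration collapsed as trapezoidal AUC, fitted for loss versus DMSO.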

[8] = CCTE_Shafer_MEA_dev_interburst_interval_mean: CCTE's Neural Network Formation Assay for Mean Interburst Interval, Shafer Lab (AID 2284046);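 note: well-mean interburst interval of bursting electrodes as AUC over four recording days; curve fitted for decrease in interburst interval relative to DMSO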
How it was run: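 Primary rat cortical neurons on PEI-coated 48-well MEA plates (laminin added with cells at plating) (16 electrodes/well), exposed from plating day 0 with renewal at DIV 5 and 9. Mean inter-burst interval averaged over bursting electrodes, AUC across days 5, 7, 9, 12; DMSO baseline.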

[9] = CCTE_Shafer_MEA_dev_inter_network_spike_interval_mean: CCTE's Neural Network Formation Assay for Mean Inter-network Spike Interval, Shafer Lab (AID 2284047)
How it was run: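 Mean time between consecutive network-spike peaks, recorded extracellularly (adaptive spike detection) on DIV 5, 7, 9 and 12, summarized as trapezoidal AUC. Rat cortical cultures on MEAs dosed continuously days 0–12, re-dosed at feeds; loss-of-signal fit relative to DMSO.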

[10] = CCTE_Shafer_MEA_dev_network_spike_number: CCTE's Neural Network Formation Assay for Number of Network Spikes, Shafer Lab (AID 2284048);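 note: synchronized bursts across electrodes counted on days 5 7 9 12 and integrated as AUC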;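 for AC50: fit as a loss of signal meaning fewer network spikes than DMSO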
How it was run: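 Primary rat cortical neurons were seeded at 1.5 x 10^5 cells/well on PEI-coated 16-electrode MEA wells with laminin, exposed from plating day 0, compound renewed at DIV 5 and 9. Network spikes were recorded on days 5, 7, 9, 12 and summarized as trapezoidal AUC versus DMSO.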

[11] = CCTE_Shafer_MEA_dev_network_spike_peak: CCTE's Neural Network Formation Assay for Mean Number of Electrodes in Network Spike, Shafer Lab (AID 2284049);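 for AC50: fitted for loss of signal meaning fewer electrodes in network spikes than DMSO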
How it was run: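 Continuous 12-day exposure of rat cortical cultures, starting at plating, on MEA plates. Endpoint: electrodes participating in network-spike peaks, AUC across DIV 5–12, DMSO as negative control.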

[12] = CCTE_Shafer_MEA_dev_spike_duration_mean: CCTE's Neural Network Formation Assay for Mean Spike Duration, Shafer Lab (AID 2284051);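 note: mean network spike duration pooled as area under curve over DIV 5 to 12 recordings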;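 for AC50: potency for a decrease in mean network spike duration versus DMSO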
How it was run: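 Spontaneous activity was recorded on days 5, 7, 9 and 12 from rat cortical cultures grown on microelectrode arrays and dosed continuously from day 0, with media and compound renewed after the DIV 5 and 9 recordings. Network-spike duration was collapsed by area under the curve.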

[13] = CCTE_Shafer_MEA_dev_network_spike_duration_std: CCTE's Neural Network Formation Assay for Standard Deviation of Network Spike Duration, Shafer Lab (AID 2284052);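 note: hits are decreases in network spike duration SD versus DMSO vehicle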
How it was run: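 Network spike duration variability was collapsed across recordings on days 5, 7, 9 and 12 by trapezoidal area-under-curve and fitted downward against DMSO. Cultures were rat cortical neurons on PEI-coated MEA plates, dosed continuously from plating, refed with compound DIV 5/9.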

[14] = CCTE_Shafer_MEA_dev_per_network_spike_spike_number_mean: CCTE's Neural Network Formation Assay for Mean Number of Spikes in a Network Spike, Shafer Lab (AID 2284053);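 for AC50: fitted as decrease in spikes per network spike relative to DMSO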
How it was run: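 Mean spike count within each network spike, taken in a 0.05 s window at its peak, was recorded on days 5, 7, 9 and 12 and integrated as trapezoidal area under the curve. Rat cortical cultures on MEA plates received continuous compound from day 0, refreshed at medium changes on DIV 5 and 9.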

[15] = target: Estrogen receptor (Homo sapiens) (UniProt P03372); test: CCTE_Deisenroth_AIME_384WELL_LUC_Active: CCTE's 384-well Estrogen Receptor Transactivation Assay with AIME metabolic competence (ERTA luciferase; metabolism positive), Deisenroth Lab (AID 2284030; active = hit-call score of the fitted dose curve at least 0.9, where 1 is the maximum)
Estrogen receptor (Homo sapiens), sequence (P03372 whole entry, looked up): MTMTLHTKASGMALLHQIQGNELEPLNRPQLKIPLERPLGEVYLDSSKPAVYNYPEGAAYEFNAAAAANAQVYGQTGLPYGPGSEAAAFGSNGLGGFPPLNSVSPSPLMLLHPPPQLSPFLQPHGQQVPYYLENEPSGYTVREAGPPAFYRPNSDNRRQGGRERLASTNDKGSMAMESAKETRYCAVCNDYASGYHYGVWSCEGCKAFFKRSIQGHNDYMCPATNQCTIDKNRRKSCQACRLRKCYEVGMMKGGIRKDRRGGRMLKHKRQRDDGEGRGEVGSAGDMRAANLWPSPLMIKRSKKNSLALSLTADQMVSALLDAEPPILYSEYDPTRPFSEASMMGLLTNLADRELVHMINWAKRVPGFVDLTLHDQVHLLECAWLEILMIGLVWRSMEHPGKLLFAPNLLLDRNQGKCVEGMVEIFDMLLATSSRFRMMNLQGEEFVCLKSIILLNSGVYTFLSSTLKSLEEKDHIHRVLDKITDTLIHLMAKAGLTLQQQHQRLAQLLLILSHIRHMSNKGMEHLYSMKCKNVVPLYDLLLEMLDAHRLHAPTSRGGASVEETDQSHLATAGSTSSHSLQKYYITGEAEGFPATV
How it was run: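 VM7Luc4E2 breast cells were given, for 24 hours, medium pre-incubated for 2 hours with parent chemical (0.002-200 uM, 10 concentrations) and alginate-encapsulated phenobarbital/beta-naphthoflavone-induced rat hepatic S9. Luciferase gain of signal was fitted against 17beta-estradiol; n=4 or more.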

[16] = CCTE_Deisenroth_AIME_384WELL_CTox_Active: Cytotoxicity Assessment (CTOX) in CCTE's 384-well Estrogen Receptor Transactivation Assay with AIME metabolic competence (metabolism positive), Deisenroth Lab (AID 2284037; active = hit-call score of the fitted dose curve at least 0.9, where 1 is the maximum;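 note: chemicals first conditioned 2 h by alginate-bound induced rat liver S9 before cells; activity means signal loss indicating cell death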)
How it was run: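 VM7Luc4E2 breast cells received medium pre-incubated 2 h with chemical over alginate microspheres holding induced male Sprague Dawley rat liver S9; viability read 24 h later by protease-substrate fluorescence. Loss of signal, bidirectional fit, 0.002–200 uM.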

[17] = target: Estrogen receptor (Homo sapiens) (UniProt P03372); test: CCTE_Deisenroth_AIME_384WELL_LUC_Inactive: CCTE's 384-well Estrogen Receptor Transactivation Assay without AIME metabolic competence (ERTA luciferase; metabolism negative), Deisenroth Lab (AID 2284038; active = hit-call score of the fitted dose curve at least 0.9, where 1 is the maximum;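 note: hits raise estrogen receptor luciferase signal so potencies reflect agonists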)
How it was run: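 Metabolism-negative mode: chemicals (10-point, 0.002–200 uM) held 2 h with alginate-water microspheres, then conditioned medium applied to VM7Luc4E2 cells for 24 h. Luciferase induction referenced to 17beta-estradiol.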

[18] = CCTE_Deisenroth_AIME_384WELL_CTox_Inactive: Cytotoxicity Assessment (CTOX) in CCTE's 384-well Estrogen Receptor Transactivation Assay without AIME metabolic competence (metabolism negative), Deisenroth Lab (AID 2284039; active = hit-call score of the fitted dose curve at least 0.9, where 1 is the maximum;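 note: cell viability via live-cell protease substrate cleaved to fluorescent probe; cells exposed 24 h to medium preincubated 2 h with alginate-water beads without S9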)
How it was run: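 Fluorescent protease-substrate viability readout after 24 h exposure of VM7Luc4E2 cells to conditioned medium. Chemicals (0.002–200 uM) first sat 2 h over alginate-water beads, no S9. Data fitted bidirectionally, loss of signal meaning viability loss.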

[19] = target: Estrogen receptor (Homo sapiens) (UniProt P03372); test: CCTE_Deisenroth_AIME_384WELL_LUC_Shift: CCTE's 384-well Estrogen Receptor Transactivation Assay with AIME metabolic competence data shift (ERTA luciferase; difference in metabolism positive and negative), Deisenroth Lab (AID 2284041);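 note: shift is response with S9 minus without S9 so positive means metabolism raised ER signal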
How it was run: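 Here, parent compounds undergo 2 h phase I metabolism by PB/BNF-induced rat S9 before 24 h transactivation in VM7Luc4E2 cells; the curve models S9-positive minus S9-negative response over a 10-point series.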

Measured: AC50

CC[C@H](C)[C@H]1O[C@]2(C=C[C@@H]1C)C[C@@H]1C[C@@H](C/C=C(\C)[C@@H](O[C@H]3C[C@H](OC)[C@@H](O[C@H]4C[C@H](OC)[C@@H](O)[C@H](C)O4)[C@H](C)O3)[C@@H](C)/C=C/C=C3\CO[C@@H]4[C@H](O)C(C)=C[C@@H](C(=O)O1)[C@]34O)O2 (tested in a mixture with another compound)
active: [1] 0.611 nM and 1.02 nM | [2] 9.62 nM and 1.82 nM | [3] 3.93 nM and 1.65 nM | [4] 1.57 nM and 0.778 nM | [5] 3.82 nM and 1.05 nM | [6] 1.37 nM and 2.71 nM | [7] 1.34 nM and 0.41 nM | [8] 12.2 nM and 2.7 nM | [10] 27.5 nM and 2.25 nM | [11] 16.4 nM and 2.37 nM | [12] 3.01 nM and 0.926 nM | [13] 2.28 nM and 0.912 nM | [14] 6.69 nM and 2.06 nM
inactive: [9]

CCc1ccc(C(=O)NN(C(=O)c2cc(C)cc(C)c2)C(C)(C)C)cc1
inactive: [15] | [16] | [17] | [18] | [19]

O=C(O)C(F)(F)C(F)(F)C(F)(F)C(F)(F)C(F)(F)C(F)(F)C(F)(F)F
active: [3] 14.1 µM | [11] 13.9 µM
inactive: [1] | [2] | [16] | [18] | [3] | [4] | [5] | [6] | [7] | [8] | [9] | [10] | [11] | [12] | [13] | [14]

CCC(C)Nc1c([N+](=O)[O-])cc(C(C)(C)C)cc1[N+](=O)[O-] (centres undefined)
inactive: [16] | [18]
active: [15] 11.1 µM | [17] 12.4 µM | [19] 8.77 µM

Cc1[nH]c(=O)n(C(C)(C)C)c(=O)c1Cl
active: [19] 66.1 µM
inactive: [15] | [16] | [17] | [18]

O=[N+]([O-])/N=C1\NCCN1Cc1ccc(Cl)nc1
active: [14] 15 µM
not listed: [15] | [16] | [17] | [18] | [19]
inactive: all other assays above

CNC(=O)CSP(=S)(OC)OC
inactive: [1] | [4] | [6] | [7] | [8] | [9] | [10] | [12] | [13] | [14]
active: [1] 79.3 µM | [2] 63.8 µM and 27.9 µM | [3] 77.4 µM and 18.9 µM | [4] 78.2 µM | [5] 66.4 µM and 21.9 µM | [11] 50 µM and 15 µM | [12] 50 µM | [14] 50 µM

— PubChem BioAssay (EPA / NIEHS)
